From PubChem BioAssay (NCI)
“And” between values parts separate entries of the source, which are not always exact repeats. Equal values may be shown once. Compounds without any hit were thinned out: in the full panel of roughly 79,000, 15% have a hit. Rule as the data show it: active = growth inhibition above about 70%; inactive = the rest.

Tests used:
[1] = NCI Yeast Anticancer Drug Screen. Data for the rad50 strain (AID 155);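 also: 0% = growth of vehicle-only cultures of the same strain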; conditions: S. cerevisiae rad50 strain growth inhibition; at 50.0 µM; active compounds read high
How it was run: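 Cells are treated with compound, grown, and their growth is then scored against vehicle-only cultures of the same repair-deficient yeast strain.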

[2] = NCI Yeast Anticancer Drug Screen. Data for the mec2-1 strain (AID 157); conditions: S. cerevisiae mec2-1 strain, at 50.0 µM, active compounds read high
How it was run: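 Cells of the genetically defined mec2-1 yeast strain are incubated with test compound. Inhibition of growth is calculated against vehicle-treated controls.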

[3] = NCI Yeast Anticancer Drug Screen. Data for the sgs1 mgt1 strain (AID 161);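 also: 0% = growth of cultures given vehicle only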; conditions: S. cerevisiae sgs1 mgt1 strain, at 50.0 µM, active compounds read high
How it was run: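 Read-out: growth inhibition vs vehicle controls. Cells: mutant yeast strain deficient in DNA damage repair.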

[4] = NCI Yeast Anticancer Drug Screen. Data for the cln2 rad14 strain (AID 165);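 also: 0% = growth equal to vehicle treated cultures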; conditions: S. cerevisiae cln2 rad14 strain, at 50.0 µM, active compounds read high
How it was run: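 The screen exposed genetically defined yeast (cln2 rad14) to test compounds and scored growth inhibition relative to vehicle-treated controls.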

[5] = NCI Yeast Anticancer Drug Screen. Data for the bub3 strain (AID 167); conditions: S. cerevisiae bub3 mutant strain, at 50.0 µM, active compounds read high
How it was run: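 Part of a panel of yeast mutants defective in DNA damage repair or cell cycle regulation. Each strain is grown with compound, and inhibition is calculated relative to solvent-treated cultures.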

[6] = NCI Yeast Anticancer Drug Screen. Data for the mlh1 rad18 strain (AID 175); conditions: S. cerevisiae mlh1 rad18 strain growth inhibition; at 50.0 µM; active compounds read high
How it was run: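 Compound-treated yeast growth, normalised to vehicle controls. Strain bears defined DNA repair mutations.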

Measured: growth inhibition

N#CC(Cc1ccccc1)c1ccccc1 (centres undefined)
inactive: [1] -65.7% and 17.2% | [2] -12.5% and 11.1% | [3] -18.1% and 29.8% | [4] -24.8% and 1.75% | [5] 0.45% and -5% | [6] 3.45% and 6.45%

Cc1ccc(C2SCC(=O)N2CCN2C(=O)CSC2c2ccc(C)o2)o1 (centres undefined)
inactive: [1] 7.1% and 5.95% | [2] 16.1% and 8.45% | [3] -2.45% and 17.6% | [4] 3.15% and -0.1% | [5] -1.45% and -3.45% | [6] 13.2% and -12.4%

CC(O)c1nc2c([nH]1)c(=O)n(C)c(=O)n2C (centres undefined)
inactive: [1] -4.3% and -3.1% | [2] -6.2% and -8.9% | [3] -5.6% and -2% | [4] -30.3% and -16.9% | [5] 5.7% and -13.9% | [6] 9.15% and -23.2%

O=C(CC(=O)Nc1ccccc1)Nc1ccccc1
inactive: [1] -3.55% and 32.1% | [2] -21% and 0.2% | [3] -5.95% and 23.4% | [4] 8.5% and 5.5% | [5] -28.6% and -1.65% | [6] -5.55% and 20.8%

CC(=O)c1c(O)c(C)c(O)c2c1OC1=CC(=O)C(C(C)=O)C(=O)C12C (centres undefined)
inactive: [1] 30.6% and 28.6% and -0.1% | [2] 21% and 17.2% and -20.2% | [3] 28.4% and 23.8% and -25.1% | [4] 37% and 23.2% and -19.4% | [5] 30.4% and 24.9% and 12.6% | [6] 23.9% and 31.6% and -25.6%

CC1(C)OC2OC(C(COS(C)(=O)=O)OS(C)(=O)=O)C(OS(C)(=O)=O)C2O1 (centres undefined)
inactive: [1] 15.7% and -9.65% | [2] 2.6% and 9.75% | [3] 37.9% and 10.2% | [4] 16.4% and 20.6% | [5] 5.9% and 1.45% | [6] 16.2% and 8%

CC(=O)OCC(OC(C)=O)C(OC(C)=O)C(OC(C)=O)C(C=NN(C(C)=O)S(=O)(=O)c1ccc(/C=C2\NC(=O)NC2=O)cc1)OC(C)=O (centres undefined)
inactive: [1] 2.7% and 15.3% | [2] 13.4% and 0.65% | [3] 26.6% and 11.7% | [4] 24.1% and 30.6% | [5] -5.25% and 7.15% | [6] 25.8% and 18.2%

CC(C)(C)OC(=O)N1CCCC1C(=O)O (centres undefined)
inactive: [1] -2% and 4.9% | [2] -22.3% and 2.55% | [3] 3.05% and 3.8% | [4] 6.05% and -24.8% | [5] 11.6% and -5.25% | [6] 2.45% and 4.55%

COC(=O)c1ccc(O)cc1
inactive: [1] 27.3% and 4.9% | [2] 14.6% and 25.4% | [3] 13.8% and 12.4% | [4] 3.9% and 14.8% | [5] -11.6% and -4.5% | [6] 8.9% and -0.35%

CC(=O)Nc1ccc(S(=O)c2ccc(NC(C)=O)cc2)cc1
inactive: [1] -25.6% and 12% | [2] -21.3% and 9.5% | [3] -45.5% and 12.1% | [4] 7.1% and -22.4% | [5] -15.6% and 10.3% | [6] -34.8% and 24.6%

O=C1C2C3C=CC(C3)C2C(=O)N1O (centres undefined)
inactive: [1] 18.1% and 24.3% | [2] -7.6% and -8.3% | [3] 7.1% and 11.2% | [4] 10% and 10.6% | [5] 25.1% and 3.05% | [6] 11.4% and 18.5%

Cc1cccc(OC(=O)Cc2ccccc2)c1
inactive: [1] -17.1% and -34.1% | [2] -14.6% and -8.2% | [3] -6.1% and -8.35% | [4] -9.45% and -38% | [5] 13.6% and -12.9% | [6] -16.2% and -8%

CN(C)C(c1ccccc1)C1COC2Cc3ccccc3C1O2 (centres undefined)
inactive: [1] -8.1% and -3.3% | [2] -4.55% and -11.4% | [3] 10.3% and -2.85% | [4] 2.05% and 6.35% | [5] -27.2% and -19.2% | [6] -6.6% and -23.6%

CCCSc1nc(COC(=O)NC)c(COC(=O)NC)n1C
inactive: [1] -5.1% and -10% | [2] -25.1% and 2% | [3] -5.8% and -9.1% | [4] -12% and 2.95% | [5] -5.1% and -2% | [6] -20.4% and 4.85%

CN(C)CC1CC(=O)C(CN(C)C)CC1=O (centres undefined)
inactive: [1] 7.35% and -5.3% | [2] 1.85% and -5.7% | [3] -10.1% and -21.7% | [4] 4% and -37.1% | [5] -7.45% and -15.6% | [6] 18.6% and -8.8%

O=C1CC(=P(c2ccccc2)(c2ccccc2)c2ccccc2)C(=O)O1
inactive: [1] 24.1% and -0.65% | [2] 24.5% and -1% | [3] 13.2% and 0% | [4] 14.7% and 9.8% | [5] 10.8% and -4.15% | [6] 12.2% and 5.5%

CCC(C(=O)O)C(=O)O.[NH-]CC[NH-].[Pt+2]
inactive: [1] -23.6% and -13.2% | [2] -8% and -3.95% | [3] -8.05% and -16.4% | [4] -29.4% and -13.5% | [5] 1.3% and 2% | [6] -10.8% and -24%

O=C(O)CCC(=O)c1cccs1
inactive: [1] 12.8% and -5.4% | [2] 4.25% and 19.6% | [3] 2.2% and -4.45% | [4] -28.4% and -5.5% | [5] -5.1% and -25.4% | [6] -28.9% and -21.1%

O=C1C(Br)CCCCCCCCCC1Br (centres undefined)
inactive: [1] -26.2% and 45% | [2] -6.4% and 11.2% | [3] 4.05% and 50% | [4] -3.1% and 22.9% | [5] -12.3% and 24.4% | [6] 0.9% and 36.4%
